Giardia FBPA inh – blocks Giardia fructose-bisphosphate aldolase activity; purified Giardia FBPA; hit rate 0.71% among 290,000; Potency, µM (doses to about 59.6 µM), for the others: at the highest dose activity, negative = inhibition, most hits filed as inhibitors; A8B2U2; AID 2451; note: potency is the fitted concentration of half-maximal effect; nearly all actives have a fitted effect of over 55% in size
Target sequence (A8B2U2 whole entry, looked up): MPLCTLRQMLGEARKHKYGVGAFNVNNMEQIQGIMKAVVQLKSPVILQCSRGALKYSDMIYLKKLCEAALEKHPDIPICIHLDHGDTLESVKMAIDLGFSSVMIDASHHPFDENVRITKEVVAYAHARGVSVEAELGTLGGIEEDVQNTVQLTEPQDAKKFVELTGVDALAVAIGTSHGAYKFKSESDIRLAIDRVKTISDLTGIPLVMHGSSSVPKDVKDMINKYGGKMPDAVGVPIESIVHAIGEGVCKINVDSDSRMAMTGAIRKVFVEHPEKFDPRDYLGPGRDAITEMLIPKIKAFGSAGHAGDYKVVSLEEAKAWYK
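Giardia FBPA (40 nM reagent) was preincubated 10 min at RT with compound (up to 57.5 uM final), then substrate plus GAPDH/TPI/NAD/arsenate coupling system with diaphorase/resazurin was added; resorufin fluorescence (525/598 nm) was read after 20 min.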
Vaccinia mCherry – inhibitors of vaccinia virus infection (mCherry reporter signal). Vaccinia virus mCherry reporter infection, fluorescence. hit rate 0.63% among 310,000. AID 720579. Potency, µM (highest dose often 36.5 µM), for inactives: top-dose activity change, negative = inhibition, usual class: inhibitors; calls by dose curve; tested in A549 cells; note: potency is the fitted concentration of half-maximal effect; nearly all actives have a fitted effect of over 35% in size
FMDV inh – antivirals against foot and mouth disease virus; FMDV antiviral cell-based qHTS; Potency, µM (highest dose often 57.9 µM), inactives show at the top dose activity change, negative = inhibition, most hits filed as inhibitors; hit rate 1.2% among 410,000; AID 1159524; calls by dose curve; tested in HEK293T cells; note: read-out not given here; potency is the fitted concentration of half-maximal effect; nearly all actives have a fitted effect of over 45% in size
HCV inh – HCV inhibition. hit rate 3.4% among 340,000. Potency, µM (series often up to 41.8 µM), inactives show at the highest dose activity change, negative = inhibition, most hits filed as inhibitors. Huh7.5.1 HCVcc-Cre infection, luciferase reporter, 44 h; note: potency is the fitted concentration of half-maximal effect
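Reporter virus HCVcc-Cre (~0.5 moi) infects cells exposed to compound; seeding density 1,000 cells/well with 4 h settling beforehand. Luminescence, 15 sec read, taken 44 h post-infection following a 15 min RT substrate incubation.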
Vaccinia Venus – vaccinia inhibition (Venus reporter); Potency, µM (series often up to 36.5 µM), for inactives: at the top dose activity change, negative = inhibition, usual class: inhibitors; hit rate 0.46% among 330,000; AID 720580; Vaccinia virus Venus reporter expression, fluorescence; calls by dose curve; tested in A549 cells; note: potency is the fitted concentration of half-maximal effect; nearly all actives have a fitted effect of over 30% in size
HCMV antiviral – inhibitors of human cytomegalovirus; HFF cells, HCMV-luciferase reporter, 72 h; stronger effect = lower value; activity change, negative = inhibition, % at 57.5 µM; hit rate 4.5% among 410,000; in the data active = activity change below about -60%; inconclusive = no clear call, values can overlap the other calls; inactive = above about -39%
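Steps: HFFs plated, 16 h 37C; compounds added; HCMV-luciferase added to MOI 1 PFU/cell; 72 h 37C; OneGlo reagent, 5 min room temperature; luminescence read, normalized to controls.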
Numbers without * were called inactive; i = inactive; ? = inconclusive; . = no result given; ! = not active in a repeat; [ ] = another dose, or the depositor's remark. Most compounds without a hit are left out; they make up all but 7.5% or so of the library. Unless noted, calls come from the whole dose curve; as a rule, active = well fitted curve in the direction sought with a large enough effect; inconclusive = small, poorly fitted or top-dose-only effect, or another doubt; inactive = no such curve, though single readings can be large; an effect the other way counts as inactive or inconclusive. % is set by controls: 0 for no effect and ±100 for the full control effect.

SMILES	Giardia FBPA inh	Vaccinia mCherry	FMDV inh	HCV inh	Vaccinia Venus	HCMV antiviral
Cc1ccc(-c2nc(NC(=O)CSc3ncnc4sc5c(c34)CCC(C)C5)ns2)cc1 (stereo not drawn)	.	-16%	-11%	.	-9%	-9
O=C(NNc1ccc([N+](=O)[O-])cc1)c1ccco1	-11%	.	-7%	7%	.	-17
Nc1ccc(S(=O)(=O)NC(Cc2ccccc2)C(=O)O)cc1 (stereo not drawn)	-7%	.	0%	5%	.	6
O=C(COc1ccccc1F)Nc1ccc2nc(SCC(=O)N3CCCC3)sc2c1	.	-23%	?	.	-22%	-63*
COc1ccc(/C=N/NC(=O)c2nc(Cl)c(Cl)c(N)c2Cl)cc1COc1ccc(F)cc1F	10%	.	-23%	11µM*	-18%	44
CC1CCN(C(=O)COC(=O)Cn2cnc3ccccc32)CC1	.	-3%	-6%	13%	-1%	-67*
N=c1ccn2c(n1)O[C@H]1[C@H](O)[C@@H](CO)O[C@H]12	3%	.	-15%	-10%	.	-96*
Cc1cc(/C=C2\SC(=Nc3ccc(F)cc3)NC2=O)c(C)n1-c1ccc(S(N)(=O)=O)cc1	-5%	.	35µM*	3.5µM*	?	-84*
O=C(C(Cc1ccccc1)N1C(=O)c2ccccc2C1=O)N1c2ccccc2CCc2ccccc21 (stereo not drawn)	-5%	i	0%	10µM*	?	-66*
COc1ccccc1Nc1nn2c(=O)c3ccc(C(=O)NCCc4ccccc4)cc3nc2s1	.	?	?	.	?	-99*
COc1ccc(CCNCc2ccc(OCc3ccccc3)cc2)cc1	9%	-11%	12%	-9%	-5%	-89*
Cc1cc(C(=O)Cn2nnc(-c3ccc(Cl)cc3)n2)c(C)n1CC1CCCO1 (stereo not drawn)	1%	-8%	.	7.9µM*	-27%	?
CCOc1ccccc1C(=O)NCCCN1CCN(CCCNC(=O)c2ccccc2OCC)CC1	7%	.	6%	10µM*!	.	6
CCOc1ccc(Nc2c(S(=O)(=O)c3ccccc3)cnc3ccc(CC)cc23)cc1	.	i	?	.	-13%	-37
O=C1C[C@H](S(=O)(=O)c2ccccc2)[C@@H](/C=C/c2ccccc2)N1Cc1ccccc1	.	.	.	.	.	-4
CCOc1ccc(-n2c(-c3cccs3)nc3ccccc3c2=O)cc1	-3%	i	?	?	-9%	-66*
O=S(=O)(c1ccccc1)N1CCN(CC2CC3C=CC2C3)CC1 (stereo not drawn)	?	-3%	-6%	15%	-14%	-102*
CCC(C)NC(=O)c1ccc(-n2c(-c3ccccc3)cc3c2CCCC3)cc1 (stereo not drawn)	.	-15%	12%	.	-16%	24
CCOC(=O)c1ccccc1NS(=O)(=O)c1cnn(CC)c1C	9%	-13%	-4%	11%	-12%	12
COc1ccc2[nH]c3c(c2c1)CCN1C(=O)N([C@@H](C)C(=O)NCc2ccccc2OC)C(=O)[C@]31C	-9%	-13%	-27%	13µM*	-6%	17
COc1ccc(CCNC(=O)C(=O)NCC(c2cccs2)S(=O)(=O)c2cccs2)cc1 (stereo not drawn)	.	-24%	?	.	-10%	-29
Cc1ccc(CNC(=O)CCCCCn2c(=O)c3sccc3n(CC(=O)N(C)c3ccccc3)c2=O)cc1	.	-2%	-12%	.	5%	-13
O=c1ccn(-c2cccc(C(F)(F)F)c2)nc1-c1ccn(-c2ccccc2F)n1	16µM*	.	-10%	-6%	-19%	-39
COC(=O)CC1Oc2ccc(C)cc2-n2cc(-c3ccc(C)cc3)nc21 (stereo not drawn)	.	-11%	-16%	.	-8%	-11
O=C(NCCn1cc(SCc2ccccc2F)c2ccccc21)c1c(F)cccc1F	-17%	-21%	?	?	-20%	17
SMILES	Giardia FBPA inh	Vaccinia mCherry	FMDV inh	HCV inh	Vaccinia Venus	HCMV antiviral
COc1ccccc1NC(=O)CSc1oc(-c2ccccc2)nc1S(=O)(=O)c1ccc(C)cc1	.	-22%	-25%	.	-12%	-16
Cc1ccc(N2CCN(c3ccc(C)cc3)C2c2cccnc2)cc1	-1%	-16%	.	?	-21%	4
CC(CC(=O)Nc1ccc(S(=O)(=O)Nc2ncccn2)cc1)c1ccccc1 (stereo not drawn)	-4%	-12%	0%	27%	-7%	-11
CCc1nc2c(OCc3cccc(Cl)c3)cccn2c1N(C)C(=O)c1ccc(C)cc1	.	.	.	.	.	-6
COc1ccc(C(=O)Nc2ccccc2N2CCN(C(=O)c3ccccc3)CC2)cc1Br	.	?	-16%	10µM*	?	-7
Cn1c(SCc2cccc(Br)c2)nc2ccccc2c1=O	-2%	.	?	22µM*	.	-30
COc1ccccc1Cn1c(C)c(C(=O)NCc2cccc(C)c2)sc1=O	.	i	-10%	.	-4%	-61*
CCCNC(=O)OC[C@@H]1O[C@H](CCO/N=C(\C)CCN2CCc3nc(-c4ccccc4)c(-c4ccccc4)cc3C2)C=C[C@@H]1Oc1ccc(OC)cc1	1%[12.9 µM]	.	.	.	.	.
Cc1cc(Oc2ccc(-c3ccccc3)cc2)n2ncnc2n1	1%	-7%	40µM*	18%	-7%	81
CCc1nnc(NC(=O)CCC(=O)N2CCN(Cc3ccc(Cl)cc3)CC2)s1	5%	.	?	?	?	-15
CCn1c(CN2CCCCC2)nc2cc(NC(=O)COc3ccc(C(C)(C)C)cc3)ccc21	.	-26%	?	.	-15%	-31
CC(C)c1ccc2occ(CC(=O)Nc3ccccc3Cl)c2c1	.	-4%	-13%	.	-6%	-13
Cc1c(CC(=O)NCCc2ccccc2F)c(=O)oc2c(C)c3occ(C(C)(C)C)c3cc12	.	-7%	-21%	.	-8%	-78*
COc1cccc(CNC(=O)c2ccc(-n3c(C)cc4c3CCC(C)C4)cc2)c1 (stereo not drawn)	.	i	-22%	.	-14%	-83*
Cc1nn(CC(=O)Nc2ccccn2)c(=O)c2ccccc12	0%	i	8%	10%	-14%	-1
COc1ccc(-c2noc(-c3ccccc3C(=O)Nc3cccnc3)n2)cc1	0%	.	?	10µM*	-14%	10
COc1ccc(C)cc1NC(=O)CCC(=O)Nc1ccc2nc(N3CCN(C)CC3)cc(C)c2c1	4%	.	-10%	10µM*	.	.
COc1ccc(CN2C(=O)C(CC(=O)NCCCCc3ccccc3)CC(C(=O)N(C(C)C)C(C)C)=C2C)cc1 (stereo not drawn)	.	?	-30%	.	?	19
COC(=O)c1c(C(=O)OC)c2ccccn2c1C(=O)c1ccc([N+](=O)[O-])cc1	0%	-13%	?	-7%	-7%	-102*
Cc1cn([C@H]2C[C@H](O)[C@@H](/C=C/C(=O)NCCC(C)C)O2)c(=O)[nH]c1=O	.	i	-8%	.	5%	9
COc1ccc(C2CC(c3ccccc3)=NN2S(=O)(=O)c2ccccc2)cc1 (stereo not drawn)	1%	.	-3%	13µM*	.	-40
CN1C(=O)Cc2cc(S(=O)(=O)CCC(=O)N3CCN(c4ccc(Cl)cc4)CC3)ccc21	.	-15%	0%	.	1%	-22
Cc1cc(F)ccc1C(O)c1ncc(-c2cccc(OCc3ccccc3)c2)[nH]1 (stereo not drawn)	.	-4%	7%	.	-9%	-18
CS(=O)(=O)N1CCN(c2nc(-c3cccs3)nc3ccccc23)CC1	.	-7%	.	.	-16%	.
O=C(c1cc(COc2ccc3ncccc3c2)on1)N1CCCC1	.	-27%	-23%	7.1µM*	-28%	?

High-throughput results from PubChem BioAssay.
